Measured values: the supplement of paper PMC6522484
± gives the standard deviation of the averaged measurements.

Tests used:
DLD1 [1] = test: cell viability (CellTiter-Glo) relative to plate median (fraction of plate median); higher = more viable cells; details: 10 µM, treatment time 24 h
In short: (§1)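 Colorectal cancer cells expressing a stably transduced lentiviral TCF/Wnt firefly luciferase reporter were treated in 384-well plates with kinase inhibitor library compounds at a final 10 µM for 24 h. Firefly luciferase or CellTiterGlo luminescence was then read on parallel plates. Well signals were normalised to the plate median (webcellHTS2, additive, no log transformation) and averaged over two independent replicates.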

HCT116 [2] = test: as above; details: 10 µM; treatment time 24 h; reporter: TCF4/Wnt
In short: as §1

SW480 [3] = test: as above; details: 10 µM; treatment time 24 h; reporter: 7TFP
In short: as §1

DLD1 [4] = test: TCF/Wnt firefly luciferase reporter signal relative to plate median (fraction of plate median); higher = higher Wnt reporter signal; details: 10 µM, treatment time 24 h
In short: as §1

HCT116 [5] = test: as above; details: 10 µM; treatment time 24 h; reporter: TCF4/Wnt
In short: as §1

SW480 [6] = test: as above; details: 10 µM; treatment time 24 h; reporter: 7TFP
In short: as §1

Structure (SMILES) | cell viability (DLD1 [1]; reporter: 7TFP) | cell viability (DLD1 [1]; reporter: TCF4/Wnt) | cell viability (HCT116 [2]) | cell viability (SW480 [3]) | TCF/Wnt firefly luciferase reporter signal (DLD1 [4]; reporter: 7TFP) | TCF/Wnt firefly luciferase reporter signal (DLD1 [4]; reporter: TCF4/Wnt) | TCF/Wnt firefly luciferase reporter signal (HCT116 [5]) | TCF/Wnt firefly luciferase reporter signal (SW480 [6])
O=c1cc(-c2cccc3c2Sc2ccccc2S3)oc(N2CCOCC2)c1 | 1.02 ± 0.1 | 0.999 ± 0.03 | 1.11 ± 0.035 | 0.875 ± 0.0042 | 1.42 ± 0.13 | 1.18 ± 0.13 | 1.6 ± 0.4 | 1.18 ± 0.13
CCC[C@H](NC(=O)/C(C#N)=C/c1cccc(Br)n1)c1ccccc1 | 0.421 ± 0.17 | 0.532 ± 0.038 | 0.13 ± 0.066 | 0.826 ± 0.11 | 0.0449 ± 0.0065 | 0.0661 ± 0.016 | 0.0353 ± 0.0076 | 0.037 ± 0.0048
O=C1NC(=O)/C(=C/c2ccc3nccc(-c4ccncc4)c3c2)S1 | 0.973 ± 0.038 | 1.07 ± 0.071 | 0.597 ± 0.061 | 1.02 ± 0.13 | 0.312 ± 0.018 | 0.564 ± 0.29 | 0.417 ± 0.25 | 0.572 ± 0.07
CC[C@@H]1C(=O)N(C)c2cnc(Nc3ccc(C(=O)NC4CCN(C)CC4)cc3OC)nc2N1C1CCCC1 | 0.736 ± 0.16 | 0.863 ± 0.04 | 0.56 ± 0.13 | 0.897 ± 0.067 | 1.97 ± 0.2 | 2.25 ± 0.078 | 0.983 ± 0.93 | 1.36 ± 0.48
O=C(Nc1cccc(Cl)c1)Nc1ncc(CCNc2ncnc3ccsc23)s1 | 0.87 ± 0.023 | 0.8545 ± 0.0064 | 0.947 ± 0.03 | 0.922 ± 0.012 | 0.743 ± 0.15 | 0.952 ± 0.029 | 1.45 | 0.82 ± 0.061
C[C@@H](Oc1cc(-n2cnc3ccc(CN4CCN(C)CC4)cc32)sc1C(N)=O)c1ccccc1C(F)(F)F | 0.905 ± 0.036 | 0.934 ± 0.033 | 0.782 ± 0.0057 | 1.05 ± 0.057 | 0.726 ± 0.15 | 0.565 ± 0.17 | 0.335 ± 0.045 | 0.941 ± 0.11
O=C1NC(=O)C(c2ccccc2[N+](=O)[O-])=C1Nc1ccc(O)c(Cl)c1 | 1.13 ± 0.2 | 1.07 ± 0.035 | 1.06 ± 0.05 | 0.859 ± 0.072 | 1.63 ± 0.24 | 1.85 ± 0.45 | 2.56 ± 0.96 | 1.07 ± 0.12
CCOc1cc2ncc(C#N)c(Nc3ccc(OCc4ccccn4)c(Cl)c3)c2cc1NC(=O)/C=C/CN(C)C [Neratinib (HKI-272)] | 0.817 ± 0.03 | 0.877 ± 0.1 | 0.982 ± 0.083 | 0.541 ± 0.72 | 0.521 ± 0.3 | 0.763 ± 0.05 | 0.53 ± 0.33 | 0.508 ± 0.7
O=C1NCCc2[nH]c(-c3ccncc3)cc21 | 1.03 ± 0.14 | 1.03 ± 0.054 | 0.665 ± 0.14 | 1.24 ± 0.11 | 0.612 ± 0.054 | 0.44 ± 0.11 | 0.222 ± 0.0085 | 0.829 ± 0.023
C=CC(=O)N1CCC[C@@H](n2nc(-c3ccc(Oc4ccccc4)cc3)c3c(N)ncnc32)C1 | 1.05 ± 0.077 | 1.115 ± 0.0071 | 1.36 ± 0.085 | 1.16 ± 0.064 | 0.557 ± 0.17 | 0.881 ± 0.35 | 1.33 ± 0.14 | 1.11 ± 0.042
